Results published in publication PMC4336329 (PLoS ONE, 2015).
Hit rate of the full screen: of about 310,000 compounds, about 14,000 (4.5%) showed an effect of 50% or more. The effect is printed as a negative number. For the sample, strong results were picked, then their nearest neighbours and some compounds at random.
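Further: peak tail current of the secondary pulse compared with the same well before compound.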

Each compound was assayed against human ether-à-go-go-related gene (hERG) potassium channel (human, UniProt Q12809) (assay: primary screen, population patch clamp on CHO cells stably expressing hERG; higher = less effect of the substance).
Sequence of human ether-à-go-go-related gene (hERG) potassium channel (Q12809 whole entry, looked up): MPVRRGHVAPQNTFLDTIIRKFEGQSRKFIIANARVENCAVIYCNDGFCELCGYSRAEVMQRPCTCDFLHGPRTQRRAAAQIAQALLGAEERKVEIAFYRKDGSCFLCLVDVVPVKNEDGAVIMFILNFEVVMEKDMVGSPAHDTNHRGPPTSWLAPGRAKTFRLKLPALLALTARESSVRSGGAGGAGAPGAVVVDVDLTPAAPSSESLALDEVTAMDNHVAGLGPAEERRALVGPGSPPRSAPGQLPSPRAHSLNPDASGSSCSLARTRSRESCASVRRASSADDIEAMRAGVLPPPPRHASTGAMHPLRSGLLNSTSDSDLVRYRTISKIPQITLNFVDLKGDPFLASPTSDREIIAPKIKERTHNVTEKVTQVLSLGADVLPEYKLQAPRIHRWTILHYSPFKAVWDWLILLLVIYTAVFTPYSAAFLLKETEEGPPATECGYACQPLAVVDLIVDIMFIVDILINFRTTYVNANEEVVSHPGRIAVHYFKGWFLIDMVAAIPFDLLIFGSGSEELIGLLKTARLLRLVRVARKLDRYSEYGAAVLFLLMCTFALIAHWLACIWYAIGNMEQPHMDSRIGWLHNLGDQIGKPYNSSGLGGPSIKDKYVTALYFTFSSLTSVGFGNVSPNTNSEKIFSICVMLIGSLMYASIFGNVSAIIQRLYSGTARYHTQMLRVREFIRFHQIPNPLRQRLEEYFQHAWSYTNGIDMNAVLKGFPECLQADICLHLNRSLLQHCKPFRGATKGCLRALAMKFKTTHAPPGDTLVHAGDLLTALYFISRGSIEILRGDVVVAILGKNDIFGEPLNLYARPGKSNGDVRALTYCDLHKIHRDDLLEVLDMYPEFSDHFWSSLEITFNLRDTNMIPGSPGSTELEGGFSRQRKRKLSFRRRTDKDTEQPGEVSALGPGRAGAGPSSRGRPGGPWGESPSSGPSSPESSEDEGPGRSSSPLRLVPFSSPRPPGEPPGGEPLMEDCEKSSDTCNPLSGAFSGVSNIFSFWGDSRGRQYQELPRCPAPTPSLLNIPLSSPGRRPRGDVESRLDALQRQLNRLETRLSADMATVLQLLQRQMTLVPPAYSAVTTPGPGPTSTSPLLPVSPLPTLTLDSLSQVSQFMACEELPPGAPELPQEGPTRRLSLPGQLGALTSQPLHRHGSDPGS
With `c1ccc(Nc2c3c(nc4ncnn24)CCC3)cc1` the “hERG current change (%, negative = inhibition) at 10uM” value was -54.5%. For `Cc1nn(Cc2c(Cl)cccc2Cl)c(C)c1NC(=O)CCCn1nc([N+](=O)[O-])c(Cl)c1C`, the “hERG current change (%, negative = inhibition) at 10uM” value was -19.6%. With `CN(C)CCCN(C(=O)c1ccco1)c1nc(-c2ccc(Cl)cc2)cs1.Cl` the “hERG current change (%, negative = inhibition) at 10uM” value was -72.5%. For `O=C(Nc1ccc(Cl)cc1)Nc1ccccc1CC[N+](=O)[O-]`, the “hERG current change (%, negative = inhibition) at 10uM” value was 7.79%. `O=C(NC1CC1)c1cc2c(s1)-c1ccccc1OC2` was tested, and the “hERG current change (%, negative = inhibition) at 10uM” value was 12.6%. `CC(C)(O[C@@H]1O[C@H](CO)[C@@H](O)[C@H](O)[C@H]1O)[C@@H]1CC=C(C(=O)O)CC1` was tested, and the “hERG current change (%, negative = inhibition) at 10uM” value was 15.5%. `Cc1ccc(-c2nnc(N3CCN(c4ccccn4)CC3)c3ccccc23)cc1` was tested, and the “hERG current change (%, negative = inhibition) at 10uM” value was -46.3%. For `CCOC(=O)c1c(-c2ccccc2)oc2ccc(O)c(CN(C)C)c12`, the “hERG current change (%, negative = inhibition) at 10uM” value was -40.2%. For `CCOc1ccc(C(C)=O)cc1N1C(=O)C2C3C=CC(C3)C2C1=O` (centres unmarked), the “hERG current change (%, negative = inhibition) at 10uM” value was 8.85%. In the case of `Cc1c(NC(=O)COC(=O)c2ccc(Br)o2)c(=O)n(-c2ccccc2)n1C`, the “hERG current change (%, negative = inhibition) at 10uM” value is reported as 13.8%. `Cc1cccc(C)c1OCC(=O)Nc1ccc(N2CCOCC2)cc1` was tested, and the “hERG current change (%, negative = inhibition) at 10uM” value was -4.13%. With `CCCNc1nc2c(c(=O)[nH]c(=O)n2C)n1CCc1ccccc1` the “hERG current change (%, negative = inhibition) at 10uM” value was 4.04%. With `COC(=O)c1cccc(NC(=O)CSc2nnc(C)n2C)c1` the “hERG current change (%, negative = inhibition) at 10uM” value was 26%. In the case of `CCn1c(SCc2nnc(-c3ccccc3)o2)nnc1-c1ccc(S(=O)(=O)N2CCCC2)cc1`, the “hERG current change (%, negative = inhibition) at 10uM” value is reported as -34.6%. `Fc1ccc(CN2CCSCC2)cc1Br` was tested, and the “hERG current change (%, negative = inhibition) at 10uM” value was -11.1%. For `N=c1c2c3c(sc2ncn1Nc1ccccc1)CCC3`, the “hERG current change (%, negative = inhibition) at 10uM” value was -29.6%. `CCn1c(=O)c2c(nc3n2CCCN3CCc2ccc(OC)c(OC)c2)n(C)c1=O` was tested, and the “hERG current change (%, negative = inhibition) at 10uM” value was -5.18%. With `OC1(c2cccs2)CN(c2ccccc2)C2=[N+]1CCCC2.[Br-]` (centres unmarked) the “hERG current change (%, negative = inhibition) at 10uM” value was 4.63%. For `Cl.Nc1nc(N2CCN(C/C=C/c3ccccc3)CC2)nc2ccccc12`, the “hERG current change (%, negative = inhibition) at 10uM” value was -67.7%. In the case of `COc1cccc(NC(=O)Nc2ccccc2C(N)=O)c1`, the “hERG current change (%, negative = inhibition) at 10uM” value is reported as 1.99%. In the case of `COc1ccc(COC(=O)Nc2c(SC)nsc2SC)cc1`, the “hERG current change (%, negative = inhibition) at 10uM” value is reported as 11.5%. `Clc1ccc(OCCCCCN2CCCC2)c(Br)c1` was tested, and the “hERG current change (%, negative = inhibition) at 10uM” value was -62.3%. With `Cc1ccc(C(=O)Nc2ccccc2N2CCN(C(=O)C(C)C)CC2)cc1` the “hERG current change (%, negative = inhibition) at 10uM” value was -19.1%. In the case of `COc1ccc(OC)c(CN2CCN(C(=O)Cc3ccccc3)CC2)c1.O=C(O)C(=O)O`, the “hERG current change (%, negative = inhibition) at 10uM” value is reported as -4.63%. In the case of `C=C(C)Cn1c(=O)c2c(nc3n2CCCN3Cc2ccccc2)n(C)c1=O`, the “hERG current change (%, negative = inhibition) at 10uM” value is reported as -17.9%. `C=CCOc1cccc(C2C(C(=O)c3cccs3)=C(O)C(=O)N2Cc2cccnc2)c1` (centres unmarked) was tested, and the “hERG current change (%, negative = inhibition) at 10uM” value was -1.2%. For `CC12CCC(=O)N1C(C(=O)Nc1cccc(S(=O)(=O)N3CCCCCC3)c1)CS2` (centres unmarked), the “hERG current change (%, negative = inhibition) at 10uM” value was -69.8%. For `CN(Cc1ccccc1)C(=O)CCC1CCN(C(=O)CCC(F)(F)F)CC1`, the “hERG current change (%, negative = inhibition) at 10uM” value was -4.45%. For `CCCCCNCc1ccc(Br)cc1.Cl`, the “hERG current change (%, negative = inhibition) at 10uM” value was -33.3%. For `Cc1cc(C)nc(NC2=NCC(=O)N2CCc2c[nH]c3ccccc23)n1`, the “hERG current change (%, negative = inhibition) at 10uM” value was -2.13%. For `CN1CCOCCOc2ccccc2OCCOCC1`, the “hERG current change (%, negative = inhibition) at 10uM” value was 7.5%. For `CC(NC(=O)NC1CCCCC1)C(c1cccs1)N1CCN(Cc2ccccc2)CC1` (centres unmarked), the “hERG current change (%, negative = inhibition) at 10uM” value was -56.7%. In the case of `O=C(N/N=C/c1cc(Br)c(O)c(Br)c1O)c1ccc2c(c1)OCCO2`, the “hERG current change (%, negative = inhibition) at 10uM” value is reported as -26.9%. With `O=C(O)c1cccc(N2C(=O)c3ccc(Oc4ccc(Cl)cc4)cc3C2=O)c1` the “hERG current change (%, negative = inhibition) at 10uM” value was 12.8%. In the case of `CCOC(=O)c1cnc(SCC(=O)Nc2ccc(NC(C)=O)c(OC)c2)nc1N`, the “hERG current change (%, negative = inhibition) at 10uM” value is reported as 2.44%. For `COc1cccc(CCN2CCC(CNS(=O)(=O)c3cc(-c4cc(C)no4)ccc3C)CC2)c1`, the “hERG current change (%, negative = inhibition) at 10uM” value was -77.2%. `C[n+]1ccn(CC(=O)c2ccc(Cl)cc2)c1.[Br-]` was tested, and the “hERG current change (%, negative = inhibition) at 10uM” value was -3.61%. In the case of `Cc1sc2ncnc(N(C)Cc3ccco3)c2c1C`, the “hERG current change (%, negative = inhibition) at 10uM” value is reported as -4.64%. For `COCCNC(=O)c1cn(C)c2ccc(S(=O)(=O)N(C)C3CCCCC3)cc2c1=O`, the “hERG current change (%, negative = inhibition) at 10uM” value was -27.7%. With `CCN1C(=O)N[C@@H](c2ccccc2)C(C(=O)OC)=C1C` the “hERG current change (%, negative = inhibition) at 10uM” value was -1.67%. For `Cc1cccc(OCC(=O)Nc2cc(S(=O)(=O)N3CCCCC3)ccc2N2CCN(C)CC2)c1`, the “hERG current change (%, negative = inhibition) at 10uM” value was -63%. For `CCCCCC(=O)N/N=C/c1ccc(N(C)C)cc1`, the “hERG current change (%, negative = inhibition) at 10uM” value was -19.2%. In the case of `Cc1nc(-c2ccc(NC(=O)c3ccc(Br)o3)cc2)cs1`, the “hERG current change (%, negative = inhibition) at 10uM” value is reported as 4.44%. In the case of `Cn1cnc2c1c(=O)n(Cc1ccc(F)cc1Cl)c(=O)n2C`, the “hERG current change (%, negative = inhibition) at 10uM” value is reported as 5.82%. `OCCC1CN(CC2CC2)CCN1Cc1ccc(F)c(F)c1` (centres unmarked) was tested, and the “hERG current change (%, negative = inhibition) at 10uM” value was -25.5%. `Cc1cccc(C)c1OCCN1CCOCC1.O=C(O)C(=O)O` was tested, and the “hERG current change (%, negative = inhibition) at 10uM” value was -0.56%. For `COc1ccc(OCC(=O)NS(=O)(=O)c2ccccc2)cc1`, the “hERG current change (%, negative = inhibition) at 10uM” value was 15.3%.
